Compound activity (PubChem)
This is a sample that favours compounds with a hit; in the whole collection about 8% have one here.
SARS PLpro yeast: SARS-CoV PLP inhibition in yeast. Potency, µM (titrated, usually from 32.9 µM), for the others: top-dose activity, positive = growth rescue, actives largely listed as activators. AID 485353. 330,000 tested, 0.19% active. S. cerevisiae expressing SARS-CoV PLpro, growth rescue; calls by dose curve; also: potency is read from the fitted curve at half-maximal effect; 0% is about no effect; nearly all actives have a fitted effect of over 55% in size
Marburg entry inh: blocks Marburg virus binding to or entry into cells; 300,000 tested, 1.8% active; Potency, µM (top dose mostly 37.8 µM), without a hit: at the top dose activity change, negative = inhibition, hits mostly inhibitors; Marburg virus pseudotyped entry inhibition, cell reporter; calls by dose curve; tested in HEK293 cells; also: potency is read from the fitted curve at half-maximal effect; % is scaled to controls: 0 for no effect and ±100 for the full control effect
LASV entry inh: inhibitors of Lassa virus binding or cell entry; Lassa virus pseudotype entry inhibition, cell reporter; Potency, µM (series often up to 37.9 µM), for inactives: top-dose activity change, negative = inhibition, usual class: inhibitors; 300,000 tested, 1.2% active; AID 540256; calls by dose curve; tested in HEK293 cells; also: potency is read from the fitted curve at half-maximal effect; % is scaled to controls: 0 for no effect and ±100 for the full control effect; nearly all actives have a fitted effect of over 50% in size
HCMV inh: inhibitors of human cytomegalovirus. HFF cells, HCMV-luciferase reporter, 72 h; active compounds read low. activity change, negative = inhibition, % at 57.5 µM. 410,000 tested, 4.5% active; in the data active = activity change below about -60%; inconclusive = no clear call, values can overlap the other calls; inactive = above about -39%; also: % is scaled to controls: 0 for no effect and ±100 for the full control effect
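Steps: HFFs plated, 16 h 37C; compounds added; HCMV-luciferase added to MOI 1 PFU/cell; 72 h 37C; OneGlo reagent, 5 min room temperature; luminescence read, normalized to controls.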
HCV inh: inhibitors of hepatitis C virus infection. Huh7.5.1 HCVcc-Cre infection, luciferase reporter, 44 h. Potency, µM (doses to about 41.8 µM), without a hit: top-dose activity change, negative = inhibition, actives largely listed as inhibitors. 340,000 tested, 3.4% active. AID 651820; active = well fitted inhibition curve with a large enough effect; inconclusive = small, poorly fitted or top-dose-only effect, or another doubt; inactive = no such curve, though single readings can be large or run the other way; also: potency is read from the fitted curve at half-maximal effect; % is scaled to controls: 0 for no effect and ±100 for the full control effect
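A cell-based infection assay in which seeded cells (1,000 per well) receive test compound after 4 h, are inoculated with HCVcc-Cre at approximately 0.5 moi, and are incubated 44 h before luminescence detection.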
FMDV antiviral: foot and mouth disease virus antiviral activity; FMDV antiviral cell-based qHTS; Potency, µM (titrated, usually from 57.9 µM), for inactives: at the highest dose activity change, negative = inhibition, most hits filed as inhibitors; AID 1159524; 410,000 tested, 1.2% active; calls by dose curve; tested in HEK293T cells; also: read-out not given here; potency is read from the fitted curve at half-maximal effect; % is scaled to controls: 0 for no effect and ±100 for the full control effect; nearly all actives have a fitted effect of over 45% in size
Starred values were filed as active, the others as inactive; ? = inconclusive; / = no result shown; ! = not active in a repeat; [ ] = dose if it differs, or a comment.

SMILES	SARS PLpro yeast	Marburg entry inh	LASV entry inh	HCMV inh	HCV inh	FMDV antiviral
Cc1ccn2c(=O)c(C(=O)NCCc3ccccc3)c(O)nc2c1	/	-22%[46.1 µM]	/	7	/	52%
COc1ccc(S(=O)(=O)N2CCCCCC2)cc1C(=O)N(C)Cc1ccc(Cl)cc1Cl	-2%	?	?	-29	11µM*	0%
COC(=O)/C=C/c1cc(O)ccc1O	/	/	/	/	/	-16%
CN(c1ccc(C(=O)Nc2cccnc2)cc1)S(=O)(=O)c1ccccc1	0%	-24%[46.1 µM]	-4%	-71*	?	?
Cc1ccc2occ(-c3cc(-c4ccc(F)cc4)nc4c3COc3ccc(F)cc3-4)c(=O)c2c1	/	?	0%[46.1 µM]	11	/	-16%
CCn1cc2c(n1)-c1c(oc(C(=O)Nc3cccc(C(F)(F)F)c3)c1C)CC2	/	/	5%[46.1 µM]	-36	/	6%
COc1cc(/C=C2\N=C(c3ccccc3)NNC2=O)cc(OC)c1OC	0%	?	?	-81*	5%	3%
CN(C1=C(NC(=O)c2ccccc2)C(=O)c2ccccc2C1=O)C1CCS(=O)(=O)C1 (centres undefined)	-8%	?	?	-99*	?	10µM*
Cc1ccc2nc(N3CCC(C(=O)N4CCC5(CC4)OCCO5)CC3)sc2c1	28%	7.9µM*	-25%	2	?	-15%
Cc1ccc(C2=NN(C(=O)CCC(=O)O)C(c3cn(-c4ccccc4)nc3-c3ccc(C)cc3)C2)cc1 (centres undefined)	-1%	/	/	-60*	0%	-24%
CCOc1ccc(CCNC(=O)Cn2nnc(-c3ccc(C(F)(F)F)cc3)n2)cc1OCC	/	-8%[46.1 µM]	-1%[46.1 µM]	1	/	-12%
CCN(CC)CCOC(=O)c1ccc(NC(=O)c2cn(-c3ccccc3)nc2-c2cccs2)cc1	-1%	?	?	57	7.9µM*	0%
Cc1nc(C(=O)NNC(=O)c2ccc(Cl)cc2)cs1	-5%	?	24%	-101*	?	29%
O=C(O)c1ccc(OCCOc2ccccc2)cc1	1%	/	/	-17	13%	9%
COc1cccc(NC(=O)CSc2nc3ccc(NC(=O)c4ccco4)cc3s2)c1	/	?	-18%[46.1 µM]	-35	/	40µM*
Cc1nc2sccn2c1CN1CCOc2ccc(CN3CCN(c4ccc(F)cc4)CC3)cc2C1	/	/	/	/	/	8.9µM*
O=C(CSc1ncn[nH]1)Nc1ccccc1Sc1ccc(Cl)cc1	-1%	-12%	?	?	?	16µM*
Cc1ccc(NC(=O)Cn2nnc(-c3ccccc3)n2)c(C)c1	/	/	16%[46.1 µM]	-5	/	-4%
Cc1nnc(N2CCCC(C(=O)Nc3cc(F)ccc3F)C2)c2nn(-c3ccccc3)c(C)c12 (centres undefined)	1%	/	-20%[46.1 µM]	-21	11µM*	-10%
CN1C(=O)c2cccc(NCCCCCCN3C(=O)c4ccccc4C3=O)c2C1=O	-5%	15%	-2%	31	6%	13µM*
CC(=O)Nc1ccc(-c2csc(NC(=O)c3ccc(C)o3)n2)cc1	-2%	-1%	3%	39	-17%	0%
COC(=O)c1cc(=O)nc(NN=Cc2ccccc2)s1	/	/	/	18	/	/
Nc1nonc1-n1nnc(C(=O)N/N=C/c2ccc(Cl)cc2Cl)c1CN1CCCC1	2%	3%[46.1 µM]	2%	1	14%	-13%
COc1ccc(-c2cnc(SCC(=O)Nc3ccc4c(c3)OCO4)n2Cc2ccco2)cc1	2%	?	?	-24	14µM*	?
Cc1ccccc1NC(=O)c1ccc(S(=O)(=O)N(C)C)cc1	15%	/	/	56	1%	-11%
COc1cc(CNCCSc2nnnn2C)ccc1OCc1ccccc1C	/	-20%[46.1 µM]	3%[46.1 µM]	-13	/	12%
O=S(=O)(Nc1cccc(S(=O)(=O)N2CCCCC2)c1)c1ccc(Cl)s1	0%	/	/	-67*	11%	-25%
